Compounds with a hit are over-represented: about 2.7% of the library has one in this group of screens.
TMEM16A inh – inhibitors of mouse TMEM16A calcium-activated chloride channel | Q8BHY3 | HEK293 TMEM16A/YFP iodide influx fluorescence, ionomycin | normalized B-score (activity score, 25-100; higher = stronger inhibition) at 10 µM | hit rate 1.2% among 310,000;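 active means ratio plate-corrected score three or more library SD toward inhibition, starting fluorescence score within five deviations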;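 further: score derived from kinetic fluorescence span divided by baseline fluorescence per well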
CHT allo act – allosterically activates the human high affinity choline transporter. Q9GZV3. CHT-expressing cells, membrane potential dye, choline EC20; active compounds read high; LV-AA mutant CHT in HEK293 cells. B-score at 10 µM. hit rate 0.49% among 310,000. AID 488977;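 active means initial fluorescence not abnormally high and integrated response B-score, plate-corrected, over 3 SD above library mean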
Target sequence (Q9GZV3 whole entry, looked up): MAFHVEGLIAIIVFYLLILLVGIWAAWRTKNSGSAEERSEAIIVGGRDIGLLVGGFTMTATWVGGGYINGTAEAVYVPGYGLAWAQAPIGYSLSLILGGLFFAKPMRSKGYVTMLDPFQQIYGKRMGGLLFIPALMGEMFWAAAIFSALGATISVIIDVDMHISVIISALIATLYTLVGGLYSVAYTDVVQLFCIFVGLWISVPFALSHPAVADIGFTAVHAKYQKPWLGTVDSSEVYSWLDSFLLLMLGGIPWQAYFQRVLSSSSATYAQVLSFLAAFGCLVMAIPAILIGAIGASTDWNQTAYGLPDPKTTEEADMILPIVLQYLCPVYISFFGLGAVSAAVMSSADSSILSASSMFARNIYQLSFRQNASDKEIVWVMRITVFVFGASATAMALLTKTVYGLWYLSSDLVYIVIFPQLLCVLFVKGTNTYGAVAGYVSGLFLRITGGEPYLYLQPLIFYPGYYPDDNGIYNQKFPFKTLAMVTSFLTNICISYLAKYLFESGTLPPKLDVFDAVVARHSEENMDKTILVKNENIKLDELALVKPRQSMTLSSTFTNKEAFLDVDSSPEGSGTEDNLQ
TMEM16A act – mouse TMEM16A channel activation, primary screen | B-score at 10 µM | HEK293 TMEM16A/YFP-H148Q/I152L, iodide quench fluorescence; active compounds read low | hit rate 0.3% among 340,000;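 active means fluorescence-ratio B-score plate-corrected deviation score at least 3 library SD below zero, with starting fluorescence score within 5 deviations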;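 further: channel opened by trigger with iodide after compound preincubation; score built on the fluorescence ratio of max minus min over baseline; more negative score means more quench and so TMEM16A activation or potentiation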
CHT block – human CHT choline transport inhibition; AID 488975; B-score at 10 µM; hit rate 0.86% among 310,000; Q9GZV3; CHT-expressing cells, membrane potential dye, choline response; active compounds read low;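 active means B-score over 3 SD under the library average, and starting fluorescence ratio not unusually high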;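 further: choline stimulus applied at its EC90 after an EC20 pre-addition; B-score computed on integrated fluorescence ratio after choline addition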
IDE act – activators of human insulin-degrading enzyme in cells | hit rate 0.073% among 340,000 | HEK cells, FAbeta-B cleavage, fluorescence polarization; 0% vehicle, 100% cell-free pure enzyme wells | activation, % at 5.96 µM | AID 493087 | P14735;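 active means activation above the mean of all tested compounds plus 3 SD, set per screening campaign, cut at about 17% in these data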
IDE cell inh – cellular human IDE inhibition | P14735 | HEK cells, FAbetaB cleavage, fluorescence polarization | inhibition, % at 5.59 µM | hit rate 0.41% among 320,000;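 active means percent inhibition above the average of all tested compounds plus 3 SD, set per screening campaign, cut at about 16% in these data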;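 further: IDE supplied by intact live HEK cells; FP after avidin binding of uncleaved biotin substrate so inhibition keeps polarization high; 0% = DMSO wells and 100% = 60 µM reference IDE inhibitor Ii1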
CHT act confirm – confirmation of human choline transporter (CHT) activators; shares compounds with CHT allo act; CHT-expressing cells, membrane potential dye fluorescence (FDSS); % of choline EC20–EC90 response window; HEK293 expressing CHT LV-AA mutant; choline added at its EC20; activation, % at 10 µM; hit rate 91% among 2,500; AID 504833;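 active means primary screen active, with duplicate mean activation above negative control mean plus 3 SD, cut at about 11% in these data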
HEK293 MP dye – CHT activator counter-screen hit in parental HEK293 cells; shares compounds with CHT allo act; membrane potential dye fluorescence (FDSS); measured after EC20 choline addition; ratio readout change at 10 µM, hits read low; hit rate 62% among 2,500; AID 623908;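 active means duplicate-averaged ratio beyond 3 SD from buffer wells, up or down, though filed actives are nearly all decreases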
* marks the source's active call; other numbers are inactive results; i = inactive; . = no result shown.

SMILES | TMEM16A inh | CHT allo act | TMEM16A act | CHT block | IDE act | IDE cell inh | CHT act confirm | HEK293 MP dye
Cc1cc2[nH]c(=O)c(=O)[nH]c2cc1S(=O)(=O)Nc1ccccc1F | i | 7.7* | i | i | -1 | 2 | 3 | i
CC(=NCCCn1ccnc1)C1=C(O)c2ccccc2C1=O | i | i | i | i | -1 | 2 | 29* | -38*
Cc1ccc(NC(=O)COC(=O)C2CCC2)cc1S(=O)(=O)N1CCCCC1 | i | i | i | i | 0 | 0 | . | .
Cc1cccn2c(=O)c3cc(C(=O)NC4CCCC4)c(=N)n(C4CCCC4)c3nc12 | i | i | i | i | 2 | -6 | 34* | -39*
Cc1onc(-c2ccccc2Cl)c1C(=O)Nc1ccccc1C(N)=O | i | i | i | i | 4 | 0 | . | .
O=C(COc1ccc2c(c1)oc(=O)c1ccccc12)NCC1CCC(C(=O)O)CC1 (centres undefined) | i | 6.3* | i | i | 1 | -3 | 32* | -20*
C/C(=N\NC(=O)c1nnn(-c2nonc2N)c1CN1CCC(C)CC1)c1cccc(Br)c1 | i | i | i | i | 3 | 1 | 16* | i
CC(=O)c1ccc[n+](CC(=O)NC(C)c2ccccc2)c1 (centres undefined) | i | i | i | i | 4 | 6 | . | .
Cc1cc(Cl)c(S(=O)(=O)N2CCN(c3ccc(F)cc3)CC2)cc1OCC(N)=O | i | i | i | i | -8 | -10 | . | .
CCn1c(C)c(C(C)=O)c(N2CCCC2)nc1=S | i | i | i | i | 7 | 6 | 3 | i
O=S1(=O)CCN(c2ccccc2CC(c2c[nH]c3ccccc23)c2c[nH]c3ccccc23)CC1 | . | . | i | . | -1 | . | . | .
COc1ccc(CN2C(=O)C(C)N(C(=O)c3c(F)cccc3F)c3ccccc32)cc1 (centres undefined) | i | i | i | i | 4 | 9 | . | .
N#CC1(Cc2ccc([N+](=O)[O-])cc2)c2ccccc2C=CN1C(=O)c1ccccc1 (centres undefined) | i | i | i | i | 4 | -1 | 27* | i
COc1ccc(CNCCC(c2ccc(OC)cc2)c2ccccc2OC)cc1 (centres undefined) | i | 7.8* | i | i | -2 | 3 | 17* | i
COc1ccc(C(=O)Nc2nc(C)cc(C)n2)cc1[N+](=O)[O-] | i | i | i | i | 5 | 2 | 19* | -39*
CCOC(=O)c1c(C)n(-c2ccc(C)cc2)c2ccc(O)c(CN(C)C)c12 | i | 8.8* | i | i | 2 | 2 | 15* | i
CCC(C)Nc1nc(CN2CCOCC2)nc2sc3c(c12)CCC3 (centres undefined) | i | 8.4* | i | i | 1 | -1 | 14* | i
COCCNc1cc(C)nc2cc(-c3ccc(C)cc3)nn12 | i | i | i | i | -3 | -6 | . | .
Cc1ccc(NC(=O)CSc2nnnn2C2CC2)cc1S(=O)(=O)N1CCOCC1 | . | . | i | . | 4 | . | . | .
C/C(=N\NC(=O)c1c(C)nc2ccccn12)c1ccco1 | i | 10* | i | i | 4 | -2 | 15* | i
O=c1cc(-c2ccccc2Cl)oc2ccc([N+](=O)[O-])c(O)c12 | i | i | i | i | 3 | -2 | . | .
CS(=O)(=O)c1ccc(C(=O)NNC(=O)c2ccccc2-n2cccc2)cc1 | . | . | i | . | 5 | -4 | . | .
COc1ccc(N2CC(C)Cn3c2nc2c3c(=O)n(Cc3ccc(C)cc3)c(=O)n2C)c(OC)c1 (centres undefined) | i | i | i | i | 1 | 3 | . | .
CN(C)c1ccc(-c2nc3cnccn3c2Nc2ccc3c(c2)OCCO3)cc1 | i | 7.1* | i | i | 2 | -1 | 59* | -23*

Bioassay records: PubChem BioAssay, several laboratories
